# Hits are enriched below; roughly 7.4% of the tested compounds scored in any of these assays.
# HEK cytotox: HEK 293 cell cytotoxicity; HEK 293 viability, ATP luminescence (CellTiter-Glo), 48-72 h; Potency, µM (titrated, usually from 115 µM), for the others: at the top dose activity change, negative = cytotoxicity, hits mostly inhibitors; actives 6.6% (n = 94,000); further: nearly all actives have a fitted effect of over 60% in size
#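 HEK 293 seeded at 250 cells/well receive compound via pintool. After 48 or 72 hr at 37 degree Celsius, 5% CO2 and 95% humidity, CellTiter-Glo is dispensed and luminescence read following 10 min at room temperature.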
# SNCA expr inhib: SNCA gene expression inhibition; HEK-293 SNCA-luciferase knock-in, luminescence, 24 h; actives 0.17% (n = 140,000); Potency, µM (doses to about 57.2 µM), inactives show at the top dose activity change, negative = inhibition, hits mostly inhibitors; AID 1671194;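 further: plate controls were DMSO cells for no effect and cell-free wells for full effect; nearly all actives have a fitted effect of over 45% in size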
# Luciferase inh: blocks purified firefly luciferase enzyme activity; P08659; purified P. pyralis luciferase, luminescence, biochemical; Potency, µM (titrated, usually from 115 µM), usual class: inhibitors; actives 2.5% (n = 76,000); AID 1347043; further: nearly all actives have a fitted effect of over 65% in size
#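 Purified 10nM P. pyralis luciferase with 10uM D-luciferin and 10uM ATP in 50mM Tris acetate pH 7.5, 10mM Mg acetate, 0.01% Tween-20, 0.05% BSA. qHTS titration; luminescence read by CCD imager.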
# SNCA viab count: cell viability loss counter-screen | HEK-293-SNCA-luc viability, GF-AFC fluorescence, 24 h | Potency, µM (top dose mostly 57.1 µM), inactives show at the top dose activity change, negative = cytotoxicity, hits mostly cytotoxic | actives 0.12% (n = 150,000);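 further: 0% = DMSO-treated cells and -100% = medium-only wells without cells; nearly all actives have a fitted effect of over 30% in size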
#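 HEK-293-SNCA-luc cells (1500/well) plated 24 h, then exposed 24 h to a dilution series; GF-AFC added 30 min at 37C, fluorescence 405/540 nm; normalised to medium-only and DMSO wells, Hill fit.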
# 3T3 cytotox: NIH 3T3 cell cytotoxicity. NIH 3T3 viability, CellTiter-Glo ATP luminescence, 48-72 h. Potency, µM (doses to about 96.7 µM), for inactives: at the highest dose activity change, negative = cytotoxicity, hits mostly inhibitors. actives 4.3% (n = 94,000). AID 1345082; further: nearly all actives have a fitted effect of over 55% in size
#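 ATP-dependent luminescence (CellTiter-Glo) served as the viability signal for NIH 3T3 cells treated with compound for 48 or 72 hr at 37 °C.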
# hNpr1 antagonist: antagonists of human natriuretic peptide receptor Npr1; Potency, µM (highest dose often 46.3 µM), for inactives: at the top dose activity change, negative = inhibition, most hits filed as inhibitors; P16066; HEK293 hNpr1 GloSensor cGMP, ANP-stimulated luminescence; AID 1347048; actives 1.6% (n = 76,000); calls by dose curve; further: nearly all actives have a fitted effect of over 60% in size
#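 Compound pre-incubated 30 min at room temperature on GloSensor-loaded HEK293 cells stably carrying hNpr1 and the pGS-40F cGMP biosensor. Stimulation uses hNppA at 0.1 nM final; luminescence is taken at baseline and 20 min post-agonist.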
# * marks the source's active call; other numbers are inactive results; i = inactive; ? = inconclusive; . = no result given; ! = not confirmed by another sample; [ ] = dose if it differs, or a comment. Unless noted, the call rests on the fitted dose curve; in most records, active means well fitted curve in the direction sought with a large enough effect; inconclusive means small, poorly fitted or top-dose-only effect, or another doubt; inactive means no such curve, though single readings can be large; an effect the other way counts as inactive or inconclusive. Unless noted, on the % scale 0 is the no-effect control and ±100 the full control effect; potency means the concentration at half of the fitted maximal effect.
SMILES,HEK cytotox,SNCA expr inhib,Luciferase inh,SNCA viab count,3T3 cytotox,hNpr1 antagonist
COc1cc(F)ccc1-c1nccc2c(=O)cc(N3CCN(C)CC3)oc12,i,13.7%[87.6 µM],i,-3.2%[87.6 µM],?,4.3%[70.6 µM]
CCOc1ccc(CN2CC(Oc3ccccc3C(=O)NCc3ccccc3)C2)cc1,20µM*,7.9%,.,-12.2%,?,.
COc1ccc(-c2noc([C@@H]3C[C@H](NC(=O)COCC(=O)O)CN3C)n2)cc1,0.5%[172 µM],2.5%[87.6 µM],63.1µM*,3.6%[87.6 µM],-1.5%[138 µM],-0.9%[70.6 µM]
c1cc(-c2cc3c(ccn3Cc3ccncc3)c(N3CCOCC3)n2)cc(N2CCOCC2)c1,?,12.6%,i,-6.0%,31.6µM*,-1.7%
C=Cc1cccc(CN2CCC(CNS(=O)(=O)C3CC3)C2)c1 (stereo not given),i,9.5%,i,-2.1%,i,0.2%
O=C(NC[C@H]1COCc2nc3cc(F)ccc3n21)C1CC1,-6.6%[230 µM],23.4%[87.6 µM],i,2.9%[87.6 µM],79.4µM*,3.6%[70.6 µM]
COc1ccccc1-c1[nH]nc2ncc(C(=O)N(C)c3ccccc3)nc12,89.1µM*,7.3%[87.6 µM],i,-15.4%[87.6 µM],?,-22.2%[70.6 µM]
O=C1CCCCCN1CC(=O)N1CCCC(OCc2ccccc2)C1 (stereo not given),-3.6%,17.0%,i,-1.4%,-19.5%,-3.0%
CCOc1ccc(NC(=O)Cn2c(-c3ccccc3)nc(C)cc2=O)cc1,?,?,i,-15.3%,?,-2.6%
Cc1ccc(S(=O)(=O)N(C)C2CCCc3ccccc32)cc1 (stereo not given),89.1µM*,-8.8%[87.6 µM],i,-11.5%[87.6 µM],?,-9.4%[70.6 µM]
CCCCN1CCCc2cc(CN(CCCN3CCOCC3)C(=O)Nc3ccc(OCC)cc3)ccc21,.,?,.,-17.1%,.,.
COc1ccccc1Nc1ccnc(N2CCCC(C(=O)NC(C)C)C2)n1 (stereo not given),?,22.8%,.,3.5%[12.5 µM],44.7µM*,.
COc1cc(C)c(Sc2cnc(NC(=O)c3ccc(CNC(C)C(C)C)cc3)s2)cc1C(=O)N1CCN(C(C)=O)CC1 (stereo not given),.,?,.,27.1µM*!,.,.
CN(C)c1cccc(-c2cnc(Nc3ccncc3)c3c2CCO3)c1,56.2µM*,8.2%[87.6 µM],i,?,50.1µM*,-12.8%[70.6 µM]
COc1ccccc1Nc1ccnc(N2CCCC(C(=O)NCC3CC3)C2)n1 (stereo not given),?,-12.8%,.,-5.5%[12.5 µM],35.5µM*,.
Cc1ccc(N2CCC(N[C@@H]3CC[C@@H](N)C3)CC2)cc1Cl,7.94µM*,?,i,?,10µM*,1.1%
CSc1ccc(-c2ccc3c(c2)C(=O)N2CCN(C(=O)CCC(=O)O)C[C@H]2C(=O)N3)cc1,-1.6%,-2.8%,31.6µM*,-1.5%,-3.7%,3.7%
CCc1cc(=O)n(CC(=O)N2CCN(c3ccc(F)cc3)CC2)c(N2CCOCC2)n1,25.1µM*,-18.9%,i,-13.4%,?,-16.4%
O=C1COc2ccc(-c3ccccc3)nc2CN1Cc1ccccc1F,?,-18.6%[87.6 µM],i,2.3%[87.6 µM],?,-11.2%[70.6 µM]
Cc1nc(C(=O)NCC(=O)O)c(O)c2ccc(Oc3ccccc3)cc12,.,27.5%,.,6.0%,.,.
O=C(Cc1ccccc1)N1CCCN(c2ccnc3ccnn23)CC1,?,8.8%[87.6 µM],.,5.2%[87.6 µM],?,.
Cc1ccc(-c2noc(-c3nc(-c4cccnc4)no3)n2)cc1,-1.1%,50.5%,i,0.6%,-6.4%,-0.1%
O=C(NCCc1ccc(Cl)cc1)C1CCN(C(=O)c2ccc(-c3cccs3)cc2)CC1,44.7µM*,.,.,.,?,.
CC1=C[C@@H](CNC2CCN(C)CC2)[C@H](C(C)C)C[C@H]1Cc1nc2ccc(F)cc2[nH]1,70.8µM*,38.0%[87.6 µM],i,1.2%[87.6 µM],?,-4.0%[70.6 µM]
